# Source: the supplement of paper PMC12282887
# ± gives the standard deviation of the averaged measurements.
# Legend:
# Assay in all cases: promoter activity interaction Z-score (Lux/OD deviation from empty-vector control); higher = stronger promoter induction by the compound
# [1] = tested on: E. coli BW25113 acrABp lux reporter
# In short: (§1)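 Low-copy luxCDABE promoter reporters were carried by E. coli BW25113, either wild type or lacking one of three genes, grown in 40 µl LB Lennox in 384-well plates at 37°C. Each compound was run at four 1:2 dilutions in biological duplicates, with OD600 and luminescence read every 30 min for 12 h. Integration used 0–8 h for wild type and 1–9 h for deletion strains, and wells under 10% of the median growth value were removed. Luminescence normalised to growth was fitted against a control, and the Z-transformed residual is the score.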
# [2] = tested on: E. coli BW25113 marRABp lux reporter
# In short: as §1
# [3] = tested on: E. coli BW25113 micFp lux reporter
# In short: as §1
# [4] = tested on: E. coli BW25113 ompFp lux reporter
# In short: as §1
# [5] = tested on: E. coli BW25113 robp lux reporter
# In short: as §1
# [6] = tested on: E. coli BW25113 soxSp lux reporter
# In short: as §1
# [7] = tested on: E. coli BW25113 tolCp lux reporter
# In short: as §1
# [8] = 1.8 µg/ml, genetic background: wild type
# [9] = 1.8 µg/ml, genetic background: ΔmarA
# [10] = 1.8 µg/ml, genetic background: Δrob
# [11] = 1.8 µg/ml, genetic background: ΔsoxS
# [12] = 3.7 µg/ml, genetic background: wild type
# [13] = 3.7 µg/ml, genetic background: ΔmarA
# [14] = 3.7 µg/ml, genetic background: Δrob
# [15] = 3.7 µg/ml, genetic background: ΔsoxS
# [16] = 7.3 µg/ml, genetic background: wild type
# [17] = 7.3 µg/ml, genetic background: ΔmarA
# [18] = 7.3 µg/ml, genetic background: Δrob
# [19] = 7.3 µg/ml, genetic background: ΔsoxS
# [20] = 14.7 µg/ml, genetic background: wild type
# [21] = 14.7 µg/ml, genetic background: ΔmarA
# [22] = 14.7 µg/ml, genetic background: ΔsoxS
smiles,measurement,setting,value
CC[C@H]1OC(=O)[C@H](C)[C@@H](O[C@H]2C[C@@](C)(OC)[C@@H](O)[C@H](C)O2)[C@H](C)[C@@H](O[C@@H]2O[C@H](C)C[C@H](N(C)C)[C@H]2O)[C@](C)(O)C[C@@H](C)C(=O)[C@H](C)[C@@H](O)[C@]1(C)O [Erythromycin],promoter activity interaction Z-score,[1]; [8],0.453 ± 0.14
same,promoter activity interaction Z-score,[1]; [9],0.681 ± 0.23
same,promoter activity interaction Z-score,[1]; [10],0.159 ± 0.56
same,promoter activity interaction Z-score,[1]; [11],0.201 ± 0.23
same,promoter activity interaction Z-score,[1]; [12],0.762 ± 0.17
same,promoter activity interaction Z-score,[1]; [13],-1.09 ± 0.061
same,promoter activity interaction Z-score,[1]; [14],0.417 ± 0.063
same,promoter activity interaction Z-score,[1]; [15],1.35 ± 1.5
same,promoter activity interaction Z-score,[1]; [16],1.66 ± 0.12
same,promoter activity interaction Z-score,[1]; [17],-0.406 ± 0.24
same,promoter activity interaction Z-score,[1]; [18],1.7 ± 0.48
same,promoter activity interaction Z-score,[1]; [19],2.23 ± 1.1
same,promoter activity interaction Z-score,[1]; [20],7.47 ± 0.26
same,promoter activity interaction Z-score,[2]; [8],0.316 ± 0.064
same,promoter activity interaction Z-score,[2]; [9],0.0943 ± 0.048
same,promoter activity interaction Z-score,[2]; [10],0.109 ± 0.022
same,promoter activity interaction Z-score,[2]; [11],0.268 ± 0.14
same,promoter activity interaction Z-score,[2]; [12],0.459 ± 0.1
same,promoter activity interaction Z-score,[2]; [13],0.54 ± 0.35
same,promoter activity interaction Z-score,[2]; [14],0.617 ± 0.38
same,promoter activity interaction Z-score,[2]; [15],0.806 ± 0.22
same,promoter activity interaction Z-score,[2]; [16],1.87 ± 0.21
same,promoter activity interaction Z-score,[2]; [17],1.31 ± 0.22
same,promoter activity interaction Z-score,[2]; [18],1.34 ± 0.3
same,promoter activity interaction Z-score,[2]; [19],1.3 ± 0.3
same,promoter activity interaction Z-score,[2]; [20],2.2 ± 0.17
same,promoter activity interaction Z-score,[2]; [21],2.59
same,promoter activity interaction Z-score,[3]; [8],0.913 ± 0.45
same,promoter activity interaction Z-score,[3]; [9],-0.122 ± 0.027
same,promoter activity interaction Z-score,[3]; [10],-0.273 ± 0.066
same,promoter activity interaction Z-score,[3]; [11],0.0903 ± 0.17
same,promoter activity interaction Z-score,[3]; [12],0.742 ± 0.35
same,promoter activity interaction Z-score,[3]; [13],-0.1986 ± 0.0018
same,promoter activity interaction Z-score,[3]; [14],-0.176 ± 0.13
same,promoter activity interaction Z-score,[3]; [15],0.695 ± 0.24
same,promoter activity interaction Z-score,[3]; [16],0.748 ± 0.99
same,promoter activity interaction Z-score,[3]; [17],-0.167 ± 0.085
same,promoter activity interaction Z-score,[3]; [18],-0.148 ± 0.073
same,promoter activity interaction Z-score,[3]; [19],-0.224 ± 0.12
same,promoter activity interaction Z-score,[3]; [20],-1.13 ± 0.77
same,promoter activity interaction Z-score,[3]; [21],-0.537 ± 0.026
same,promoter activity interaction Z-score,[3]; [22],-0.792 ± 0.2
same,promoter activity interaction Z-score,[4]; [8],0.573 ± 0.45
same,promoter activity interaction Z-score,[4]; [9],0.458 ± 0.21
same,promoter activity interaction Z-score,[4]; [10],0.2177 ± 0.0014
same,promoter activity interaction Z-score,[4]; [11],0.925 ± 0.37
same,promoter activity interaction Z-score,[4]; [12],0.894 ± 0.58
same,promoter activity interaction Z-score,[4]; [13],0.288 ± 0.31
same,promoter activity interaction Z-score,[4]; [14],1.58 ± 1.1
same,promoter activity interaction Z-score,[4]; [15],2.48 ± 1.1
same,promoter activity interaction Z-score,[4]; [16],1.78 ± 0.84
same,promoter activity interaction Z-score,[4]; [17],1.17 ± 0.52
same,promoter activity interaction Z-score,[4]; [18],1.96 ± 2
same,promoter activity interaction Z-score,[4]; [19],1.97 ± 0.072
same,promoter activity interaction Z-score,[4]; [20],-0.66 ± 0.73
same,promoter activity interaction Z-score,[4]; [22],-1.6
same,promoter activity interaction Z-score,[5]; [8],-0.139 ± 0.59
same,promoter activity interaction Z-score,[5]; [9],-0.666 ± 0.22
same,promoter activity interaction Z-score,[5]; [10],-0.816 ± 0.1
same,promoter activity interaction Z-score,[5]; [11],-0.469 ± 0.72
same,promoter activity interaction Z-score,[5]; [12],-0.638 ± 0.12
same,promoter activity interaction Z-score,[5]; [13],-2.16 ± 0.55
same,promoter activity interaction Z-score,[5]; [14],-1.32 ± 0.2
same,promoter activity interaction Z-score,[5]; [15],-0.16 ± 0.77
same,promoter activity interaction Z-score,[5]; [16],-2.01 ± 0.31
same,promoter activity interaction Z-score,[5]; [17],-2.33 ± 0.13
same,promoter activity interaction Z-score,[5]; [18],-2.18 ± 0.23
same,promoter activity interaction Z-score,[5]; [19],-2.29 ± 0.77
same,promoter activity interaction Z-score,[5]; [20],-2.43 ± 0.2
same,promoter activity interaction Z-score,[5]; [21],-3.56 ± 0.35
same,promoter activity interaction Z-score,[6]; [8],0.111 ± 0.015
same,promoter activity interaction Z-score,[6]; [9],0.214 ± 0.046
same,promoter activity interaction Z-score,[6]; [10],-0.111 ± 0.089
same,promoter activity interaction Z-score,[6]; [11],0.0397 ± 0.3
same,promoter activity interaction Z-score,[6]; [12],-0.0179 ± 0.043
same,promoter activity interaction Z-score,[6]; [13],-0.0482 ± 0.098
same,promoter activity interaction Z-score,[6]; [14],0.228 ± 0.28
same,promoter activity interaction Z-score,[6]; [15],0.647 ± 0.18
same,promoter activity interaction Z-score,[6]; [16],0.0493 ± 0.044
same,promoter activity interaction Z-score,[6]; [17],0.351 ± 0.19
same,promoter activity interaction Z-score,[6]; [18],0.215 ± 0.16
same,promoter activity interaction Z-score,[6]; [19],1.65 ± 0.52
same,promoter activity interaction Z-score,[6]; [20],0.956 ± 0.22
same,promoter activity interaction Z-score,[6]; [21],0.78 ± 0.098
same,promoter activity interaction Z-score,[6]; [22],3.05 ± 2.9
same,promoter activity interaction Z-score,[7]; [8],0.39 ± 0.18
same,promoter activity interaction Z-score,[7]; [9],-0.768 ± 0.45
same,promoter activity interaction Z-score,[7]; [10],-0.66 ± 0.14
same,promoter activity interaction Z-score,[7]; [11],-0.318 ± 0.13
same,promoter activity interaction Z-score,[7]; [12],0.0127 ± 0.24
same,promoter activity interaction Z-score,[7]; [13],-1.38 ± 0.97
same,promoter activity interaction Z-score,[7]; [14],-0.333 ± 1.4
same,promoter activity interaction Z-score,[7]; [15],-0.0456 ± 0.47
same,promoter activity interaction Z-score,[7]; [16],0.177 ± 1.4
same,promoter activity interaction Z-score,[7]; [17],-0.63 ± 0.74
same,promoter activity interaction Z-score,[7]; [18],0.449 ± 2.3
same,promoter activity interaction Z-score,[7]; [19],0.434 ± 0.85
same,promoter activity interaction Z-score,[7]; [20],1.66 ± 1.9
same,promoter activity interaction Z-score,[7]; [21],-1.14 ± 3.2
same,promoter activity interaction Z-score,[7]; [22],0.542 ± 0.66
